In all, about 220,000 compounds went through this assay and about 2,000 (0.91%) were called active. About 2% were inconclusive and are not listed. These entries were drawn from the full list. Entries with a potency or affinity are not part of this list. A number with no mark means an inactive call. Rule as the data show it: inconclusive = inhibition above about 80% without an active follow-up result; inactive = below that; test concentration not stated here.

These results are taken from PubChem BioAssay AID1626 (SRMLSC, 2009).

The nature of the assay: M. tuberculosis H37Rv growth inhibitors, H37Rv strain (AID 1626).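 Also: bacteria incubated seven days before Alamar blue readout; 0% = bacteria only wells and 100% = bacteria with antibiotic wells.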 Conditions: active compounds read high, concentration not given here.
For the compound `Cc1ccc(SCn2nnc3ccccc3c2=O)c(C)c1`, the inhibition was -6.38%.

Consider `COc1ccc2nc(/C=N/NC(=O)[C@@H]3CCCN3C(=O)OC(C)(C)C)ccc2c1`, for which the inhibition is -1.11%.

For the compound `O=C(COc1ccccc1)Nc1nnc(-c2ccccc2)o1`, the inhibition is 12.6%.

Turning to `O=C(COc1ccc(Cl)cc1)Nc1nnc(-c2ccco2)o1`, the inhibition is 0.85%.

For the compound `Clc1ccc(-c2nnc(NC3=NCCCCC3)o2)cc1`, the inhibition is -12.1%.

On to `O=C(NCc1nnc2n1CCCCC2)c1ccc(Cl)cc1Cl`, for which the inhibition was -8.85%.

Consider `CC(=O)Nc1cccc(-c2nnc(-c3ccccc3)o2)c1`, for which the inhibition is -12.3%.

Take `CC(=O)Nc1ccc2c(c1)CCCC2`: the inhibition is 0.76%.

For `CCN(CC)S(=O)(=O)c1ccc(N=N/C(C(C)=O)=C(/C)O)cc1`, the inhibition was -10.5%.

With `Cc1c(C#N)c(N=CN(C)C)c(C(=O)c2ccc(Br)cc2)n1-c1ccc(Cl)cc1`, the inhibition was 1.78%.

`CCn1c(C)nc2cc(S(=O)(=O)N3CCCCC3)ccc21`: the inhibition was -10.8%.

`CC(=O)O[C@@H]1[C@H]2[C@@H](C[C@@H](C)[C@@H]3CCC(=O)[C@@]13C)OC(=O)[C@@H]2C`: the inhibition was -3.15%.

For the compound `CC(=O)O[C@@H]1[C@H]2[C@@H](C[C@@H](C)[C@@H]3C=CC(=O)[C@@]13C)OC(=O)[C@@H]2C`, the inhibition was -0.99%.

Consider `C[C@@H]1C[C@@H]2OC(=O)[C@]3(C)[C@H]2[C@@H](OC3(C)O)[C@]2(C)C(=O)C=C[C@H]12` (stereo not given in full), for which the inhibition is -4.34%.

Regarding `C=C1C(=O)O[C@@H]2C[C@@H](C)[C@H]3C=CC(=O)[C@]3(O)C[C@@H]12`, the inhibition was -7.5%.

As to `C=C1C(=O)O[C@H]2[C@H]1[C@H](OC(=O)CC(=O)O[C@@H]1C[C@@H](C)[C@@H]3C=CC(=O)[C@@]3(C)[C@H]3OC(=O)C(=C)[C@H]13)C[C@@H](C)[C@H]1C=CC(=O)[C@]12C`, the inhibition is -7.78%.

Consider `COc1ccc(NC(=O)CCc2nc3ccccc3[nH]2)cc1`, for which the inhibition was -2.77%.

On to `CC(C)c1nc2c([nH]1)c(=O)n(C)c(=O)n2C`, for which the inhibition was -8.57%.

Take `CCCc1cc(C(=O)Nc2cc(Br)ccc2O)no1`: the inhibition was 78.3%.

For the compound `O=C(Nc1c(F)cc(F)cc1Br)c1cc(-c2ccc(O)cc2)on1`, the inhibition is 73.7%.

Consider `CC(C)Cc1cc(C(=O)Nc2ccc(Br)cc2)no1`, for which the inhibition was 68.8%.

For the compound `CCCc1cc(C(=O)Nc2ccc(C(C)=O)cc2)no1`, the inhibition is 79.7%.

Regarding `Cc1cc(C(=O)Nc2c(F)cc(F)cc2Br)no1`, the inhibition is 16.4%.

As to `CC(C)c1cc(C(=O)Nc2cc(Br)ccc2O)no1`, the inhibition was 43.5%.

On to `CCOC(=O)C1CCCN(C(=O)c2cccc(NC(=O)C(CC)CC)c2)C1` (stereo not given), for which the inhibition was -1.45%.

With `CCCCCOc1ccc(C)cc1CN(CCCl)CCCl`, the inhibition is 5.72%.

With `CCOC(=O)CNc1c(N2CCN(c3ccccn3)CC2)c(=O)c1=O`, the inhibition is 0.74%.

Consider `COCCn1c(C)cc(C(=O)COC(=O)c2ccc3c(c2)NC(=O)CS3)c1C`, for which the inhibition was 3.82%.

`N#C/C(=C\c1cn[nH]c1-c1ccc(Cl)cc1)C(=O)NC1CC1`: the inhibition was 9.87%.

Turning to `CCOC(=O)COc1cc(=O)n(CC)c2ccccc12`, the inhibition is 7.42%.

In the case of `Cc1cc(NC(=O)/C=C/c2ccc(F)cc2)n(-c2nc3ccccc3[nH]2)n1`, the inhibition was 13.6%.

Turning to `Cc1cc(NC(=O)C2CCC2)n(-c2ccccn2)n1`, the inhibition was 2.03%.

As for `COc1ccc(/C=C/C(=O)Nc2cc(C)nn2-c2nc3ccccc3[nH]2)cc1`, the inhibition was 11.4%.

Take `CCOC(=O)C(=O)Nc1cc(C)nn1-c1nc2ccccc2[nH]1`: the inhibition is -8.84%.

Turning to `COC(C[C@@H]1O[C@H]1[C@H](O)[C@@H](C)OCc1ccccc1)OC`, the inhibition was -4.16%.

On to `CCn1c2ccccc2c2nnc(NN)nc21`, for which the inhibition is -7.42%.

With `O=C(/C(C=Nc1cccc(C(F)(F)F)c1)=C(/O)c1ccco1)C(F)(F)F`, the inhibition is 0.06%.

For the compound `Cc1nn(C)c(C)c1NC(=O)CCl`, the inhibition is -7.2%.

On to `CCn1c(SCC(=O)N=Nc2c(O)[nH]c3ccccc23)nnc1-c1ccc(C(C)(C)C)cc1`, for which the inhibition is -1.76%.

Consider `Cc1[nH]c2ccc(F)cc2c1CCNC(=O)C1CCCCC1C(=O)OCC(F)(F)F` (stereo not given), for which the inhibition was 2.82%.

As to `O=C(NCc1ccccc1)c1ccc(Br)cc1`, the inhibition was -2.09%.

With `Cc1[nH]n(-c2ccccc2)c(=O)c1N=Nc1ccccc1O`, the inhibition was 5.76%.

Consider `Cc1[nH]n(-c2ccccc2)c(=O)c1N=Nc1ccc2c(c1)OCCO2`, for which the inhibition was -5.08%.

Consider `Cc1ccccc1N=Nc1c(C)[nH]n(-c2ccccc2)c1=O`, for which the inhibition is -1.01%.

Consider `Cc1[nH]n(-c2ccccc2)c(=O)c1N=Nc1ccccc1`, for which the inhibition was 3.96%.

As to `Cc1nnc(NC(=O)CCSCCC(=O)Nc2nnc(C)s2)s1`, the inhibition was 1.24%.

Take `COc1ccc(/C=C/C(=O)c2c(O)ccc3c(C)cc(=O)oc23)cc1`: the inhibition is 17.2%.

As for `O=C(COC(=O)c1ccccc1O)NCCC1=CCCCC1`, the inhibition is 7.1%.

With `O=C(COC(=O)c1ccccc1Cl)NCCC1=CCCCC1`, the inhibition is 4.94%.

With `O=C(NCc1ccco1)C1CCN(Cc2ccc(F)cc2)CC1`, the inhibition is 1.23%.

Take `COc1ccc(CNC(=S)Nc2cc(C)ccc2C)cc1`: the inhibition was 4.83%.

Regarding `C=CCn1c(SCC(=O)N2CCc3ccccc3C2)nc2ccccc2c1=O`, the inhibition is -0.56%.

`O=C1CC(c2ccccc2Oc2cccc(Cl)c2)C(n2cncn2)C(=O)C1C1NCCc2ccccc21` (stereo not given): the inhibition was -9.29%.

In the case of `Cc1cc(C)c2c(n1)sc1c(N3CCN(CCO)CC3)ncnc12`, the inhibition is 18.8%.

With `Cc1cc(C)c2c(n1)sc1c(N3CCN(C)CC3)ncnc12`, the inhibition is 7.86%.

For `Cc1ccc(NC(=O)NCC2CCN(Cc3cccc(Cl)c3)CC2)c(Cl)c1`, the inhibition is 33.5%.

`CCc1cccc(CN2CCC(CNC(=O)Nc3ccc(Cl)cc3)CC2)c1`: the inhibition was 0.84%.

Turning to `COCCn1c(COc2ccc(OC)cc2)nc2ccccc21`, the inhibition was 4.25%.

For `Cc1sc(NC(=O)C2CC(Cl)=CCC2C(=O)O)c(C#N)c1C` (stereo not given), the inhibition was -16.1%.

As to `Cc1ccc(-c2nnn(CC(=O)N(c3ccc(F)cc3)C(C(=O)NC(C)(C)C)c3ccco3)n2)o1` (stereo not given), the inhibition is -0.26%.

Take `Cc1onc(-c2c(Cl)cccc2Cl)c1C(=O)c1ccccc1`: the inhibition was -5.4%.

In the case of `Cc1ccc(NC(NC(=O)c2cccs2)C(Cl)(Cl)Cl)cc1` (stereo not given), the inhibition was 21%.

For the compound `Cc1ccccc1NC(NC(=O)c1cccs1)C(Cl)(Cl)Cl` (stereo not given), the inhibition is -3.03%.

Turning to `Nc1nc(SCC(=O)Nc2ccccc2)[nH]c(=O)c1NC(=O)c1cccs1`, the inhibition is -5.6%.

For `Cc1ccc2c(CC(=O)Nc3cccc(S(=O)(=O)N4CCOCC4)c3)coc2c1`, the inhibition is 5.42%.

For `CC(C)C(=O)NC(CC(=O)O)c1ccccc1` (stereo not given), the inhibition is -15.2%.

For the compound `Cc1nnc(SCC(=O)N/N=C/c2cc(Cl)c(O)c(Cl)c2)s1`, the inhibition is -3.34%.

For `Cc1cc(NC(=O)/C=C/c2ccccc2)no1`, the inhibition was -1.33%.

As to `COC(=O)c1cc(-c2ccccc2)on1`, the inhibition is 45%.

On to `O=C(Nc1ccc(N2CCOCC2)c(Cl)c1)c1cccnc1Cl`, for which the inhibition is -3.3%.

Take `Cc1cccn2c(=O)c(C=NCCO)c(Nc3ccc(Cl)cc3)nc12`: the inhibition was 2.37%.

Turning to `Cc1cc(=O)oc(C)c1C(=O)Nc1cccc2ccccc12`, the inhibition is 7.53%.

Consider `COc1ccccc1NC(=O)c1c(C)oc2c1CCCC2`, for which the inhibition is -16.9%.

For `FC(F)(F)c1cc(Oc2ccccc2)nc(-c2ccccn2)n1`, the inhibition is 12.1%.

Regarding `CCN(CC)c1cc(C(F)(F)F)nc(-c2ccccn2)n1`, the inhibition is -2.81%.

As for `O=C(O)CSc1cc(C(F)(F)F)nc(-c2ccccn2)n1`, the inhibition was -6.21%.

For the compound `CN(C)c1cc(C(F)(F)F)nc(-c2ccccn2)n1`, the inhibition was 3.02%.

As for `COc1cc(C(F)(F)F)nc(-c2ccccn2)n1`, the inhibition is 6.27%.

For `C#CCSc1cc(C(F)(F)F)nc(-c2ccccn2)n1`, the inhibition was 5.1%.

Take `FC(F)C(F)(F)c1cc(-c2ccc(Cl)cc2)n[nH]1`: the inhibition was 12.2%.

In the case of `CNc1nnc(CSc2nc(C)cc(C)n2)s1`, the inhibition is -5.32%.

On to `O=C(c1cccc(C(F)(F)F)c1)C1CCCN(C(=O)CCCn2cncn2)C1` (stereo not given), for which the inhibition was 4.12%.

As to `CN(CCCNC(=O)CSc1cc(=O)n(C)c2cc(Cl)ccc12)Cc1ccccc1`, the inhibition was 4.19%.

As for `COc1ccc(NC(=O)c2noc(C(C)C)c2[N+](=O)[O-])cc1`, the inhibition was -2.72%.

For the compound `NS(=O)(=O)c1ccc(CNC(=S)NC2CC2)cc1`, the inhibition was -2.38%.

As to `CN(Cc1ccccc1)c1ccc(N2C(=O)CCC2=O)cc1[N+](=O)[O-]`, the inhibition was -1.08%.

For the compound `COc1ccccc1NS(=O)(=O)c1ccc(C(N)=O)cc1`, the inhibition is -0.48%.

In the case of `Cc1ccc2c(c1)N(CC(=O)N1CCCCC1c1cccnc1)C(=O)CO2` (stereo not given), the inhibition is -4.68%.

Consider `CCO[C@@H]1OC(C(=O)NCc2nc3ccccc3[nH]2)=C[C@H](C(C)(C)C)[C@H]1CCCO`, for which the inhibition is -3%.

Regarding `C[C@H]1COC2=C1C(=O)C(=O)c1c2ccc2c1CCCC2(C)C`, the inhibition was -2.33%.

As for `Cc1ccc(C(=O)c2coc3c2C(=O)C(=O)c2ccccc2-3)cc1`, the inhibition was -2.44%.

Take `Cc1ccc2c3c(cccc13)-c1ccccc1C2=O`: the inhibition is 10.1%.

For the compound `O=C1C(=O)c2c(C(=O)c3ccccc3)coc2-c2ccccc21`, the inhibition was 4.79%.

For `O=C(CN1CCC(n2nnc3cc(F)ccc32)CC1)NNC(=O)c1ccccc1`, the inhibition is -6.09%.

With `N#Cc1ccc(COC(=O)c2ccccn2)cc1`, the inhibition was 39%.
